# Results published in the supplement of paper PMC12350171.
# Structures can show the parent of a compound that is named as a salt. A number with no mark means an inactive call.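 The calls were made as follows: active = normalised median growth AUC below 0.1 of DMSO control; inactive = AUC 0.1 or higher.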
# Key:
# Test in all cases: growth AUC normalised to DMSO control (median) (fraction of control); higher = less growth inhibition, active = hit call of the paper
# Conditions in all cases: 20 µM
# P. vulgatus RND KO = tested on: P. vulgatus RND KO
# Procedure, shortened: (§1)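 Strains were passaged twice overnight without oxygen, then grown in mGAM in 96-well plates with each approved-drug library compound at 20 μM and 1% DMSO, starting at OD578 0.01. OD578 was read hourly for 24 h inside an anaerobic incubator. Curves were truncated at entry into stationary phase, and the trapezoidal-rule area under the curve was normalised to same-plate vehicle wells. The value is the median across three biological replicates.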
# P. vulgatus WT = tested on: P. vulgatus WT
# Procedure, shortened: as §1
# [1] = tested on: S. enterica typhimurium WT
# Procedure, shortened: as §1
# [2] = tested on: S. enterica typhimurium tolC KO
# Procedure, shortened: as §1
# 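Also: active when median AUC fell below 0.1.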
Compound,growth AUC normalised to DMSO control (P. vulgatus RND KO),growth AUC normalised to DMSO control (P. vulgatus WT),growth AUC normalised to DMSO control [1],growth AUC normalised to DMSO control [2]
CC(=O)Oc1c(C)cccc1C(=O)O [Cresopirine],0.998,0.986,0.998,0.986
O=c1[nH]c(=O)n([C@H]2C[C@H](O)[C@@H](CO)O2)cc1/C=C/Br [Brivudine],1.02,1.01,1,1.01
Cc1c(O)cccc1C(=O)N[C@@H](CSc1ccccc1)[C@H](O)CN1C[C@H]2CCCC[C@H]2C[C@H]1C(=O)NC(C)(C)C [Nelfinavir mesylate],0.912,0.954,1,0.962
CN1CCN(C2Cc3ccccc3Sc3ccc(Cl)cc32)CC1 (stereo not given) [Octoclothepin maleate salt],1.05,1.05,0.981,0.929
CC(C(=O)O)c1ccc(CC2CCCC2=O)cc1 (stereo not given) [Loxoprofen],1.01,1.01,1.01,1.01
CN[C@@H]1[C@@H](O[C@H]2O[C@H](CO)[C@@H](N)[C@H](O)[C@H]2O)OC2C[C@@H](N)[C@@H](O[C@H]3[C@H](O)[C@@H](O)[C@H](N)C[C@@H]3N)OC2[C@@H]1O (stereo not given in full) [Apramycin],1,0.998,1.01,0.996
C[C@@H](CN1CC(=O)NC(=O)C1)N1CC(=O)NC(=O)C1 [Dexrazoxane hydrochloride],1.01,0.988,1.01,0.989
CCOc1ccccc1OCCN[C@H](C)Cc1ccc(OC)c(S(N)(=O)=O)c1 [(R)-Tamsulosin hydrochloride],0.997,1.01,1,0.965
CO/N=C1\CN(c2nc3c(cc2F)c(=O)c(C(=O)O)cn3C2CC2)CC1CN (stereo not given) [Gemifloxacin mesylate],0.0152 (active),0.0136 (active),0.0112 (active),0.0027 (active)
Brc1c(NC2=NCCN2)ccc2nccnc12 [Brimonidine L-tartrate],0.994,1.02,0.999,1.01
CC(C)c1cc2c(cc1S(=O)(=O)O)[C@@]1(C)CCC[C@@](C)(C(=O)O)[C@@H]1CC2 [Ecabet sodium],1.01,1.02,1.01,0.988
N[C@H](Cc1ccccc1)C(=O)O [D-phenylalanine],0.996,0.985,0.995,1
CN[C@@H]1CCc2[nH]c3ccc(C(N)=O)cc3c2C1 [Frovatriptan succinate],1.02,1.02,1,1
CCCC(=O)N1CCCN(c2nc(N)c3cc(OC)c(OC)cc3n2)CC1 [Bunazosin hydrochloride],1.01,1.01,1,0.994
O=C(O)COc1nn(Cc2ccccc2)c2ccccc12 [Bendazac],0.998,1.02,1,0.987
CCOC(=O)c1ccc(C#Cc2ccc3c(c2)C(C)(C)CCS3)nc1 [Tazarotene],0.993,1.02,1,0.982
C[C@H](CCc1ccccc1)NC[C@H](O)c1ccc(O)c(C(N)=O)c1 [Dilevalol],1.02,1.05,0.996,1.01
CN(C)c1cc(NC(=O)CNC(C)(C)C)c(O)c2c1C[C@H]1C[C@H]3[C@H](N(C)C)C(=O)C(C(N)=O)=C(O)[C@@]3(O)C(=O)C1=C2O [Tigecycline],0.987,0.997,0.995,0.997
CCCCS(=O)(=O)N[C@@H](Cc1ccc(OCCCCC2CCNCC2)cc1)C(=O)O [Tirofiban hydrochloride],0.994,0.99,0.989,0.964
CCN[C@@H]1C[C@H](N)[C@@H](O[C@H]2OC(CN)=CC[C@H]2N)[C@H](O)[C@H]1O[C@H]1OC[C@](C)(O)[C@H](NC)[C@H]1O [Netilmicin sulfate],1.02,1.04,0.996,0.932
CCCSS/C(CCO)=C(/C)N(C=O)Cc1cnc(C)nc1N [Prosultiamine],1.09,1.06,0.997,1.02
CO/N=C(\C(=O)N[C@@H]1C(=O)N2C(C(=O)[O-])=C(C[n+]3cccc4c3CCC4)CS[C@H]12)c1csc(N)n1 [Cefpirome sulfate],0.0131 (active),0.00672 (active),0.00453 (active),0.00385 (active)
CCCCCNC(=N)N/N=C/c1c[nH]c2ccc(OC)cc12 [Tegaserod maleate],0.999,0.991,0.994,0.941

Compound,growth AUC normalised to DMSO control (P. vulgatus RND KO),growth AUC normalised to DMSO control (P. vulgatus WT),growth AUC normalised to DMSO control [1],growth AUC normalised to DMSO control [2]
COCCCOc1cc(C[C@@H](C[C@H](N)[C@@H](O)C[C@H](C(=O)NCC(C)(C)C(N)=O)C(C)C)C(C)C)ccc1OC [Aliskiren hemifumarate],1,1.05,0.997,1
Cn1c(=O)cc(N2CCC[C@@H](N)C2)n(Cc2ccccc2C#N)c1=O [Alogliptin benzoate],0.981,0.971,0.991,0.992
CCCCc1oc2ccc(NS(C)(=O)=O)cc2c1C(=O)c1ccc(OCCCN(CCCC)CCCC)cc1 [Dronedarone hydrochloride],1.01,1.03,1,1
CCc1oc2ccccc2c1C(=O)c1cc(I)c(O)c(I)c1 [Benziodarone],0.647,0.606,0.999,0.815
C=C1[C@H](CO)[C@@H](O)C[C@@H]1n1cnc2c(=O)[nH]c(N)nc21 [Entecavir],1,0.996,0.999,0.987
CC(NN)c1ccccc1 (stereo not given) [Mebanazine],0.898,0.871,1,0.99
C[C@@H](O)[C@H]1C(=O)N2C(C(=O)O)=C(S[C@@H]3CN[C@H](CNS(N)(=O)=O)C3)[C@H](C)[C@H]12 [Doripenem monohydrate],0.00779 (active),0.00747 (active),0.00575 (active),0.00595 (active)
N[C@@H](Cc1c[nH]c2ccccc12)C(=O)O [L-Tryptophan],1,1.03,0.994,0.989
COc1cccc(OC)c1C(=O)N[C@@H]1C(=O)N2[C@@H]1SC(C)(C)[C@@H]2C(=O)O [Methicillin sodium],,0.708,0.99,0.482
COCC1=C(C(=O)OC(C)OC(=O)OC(C)C)N2C(=O)[C@@H](NC(=O)/C(=N\OC)c3csc(N)n3)[C@H]2SC1 (stereo not given in full) [Cefpodoxime proxetil],,,0.853,0.338
O=C1Nc2ccccc2C1(c1ccc(O)cc1)c1ccc(O)cc1 [Oxyphenisatin],1.04,1.04,0.994,0.99
C[C@H](NCc1ccc(OCc2cccc(F)c2)cc1)C(N)=O [Safinamide],1.02,1.01,0.986,1
O=C1c2cccc(O)c2C(=O)c2c(O)cccc21 [Danthron],0.689,0.525,0.991,0.369
C=C1CC[C@H](O)C/C1=C/C=C1\CCC[C@]2(C)[C@@H]([C@H](C)CCCC(C)C)CC[C@@H]12 [Cholecalciferol],1.05,1.07,0.999,0.982
Cc1ccc(Nc2c(F)cccc2Cl)c(CC(=O)O)c1 [Lumiracoxib],0.985,1.01,1,1
CC(=O)Oc1ccc(C(=C2CCCCC2)c2ccc(OC(C)=O)cc2)cc1 [Cyclofenil],0.903,0.904,0.997,0.972
COc1cc(/C=C/C(=O)N2CCN(CC(=O)N3CCCC3)CC2)cc(OC)c1OC [Cinepazide maleate],1.04,1.08,1.01,1.01
CCc1ccc(C(=O)C(C)CN2CCCCC2)cc1 (stereo not given) [Eperisone Hydrochloride],1.03,1.04,1,0.989
Cc1cc(C#N)cc(C)c1Oc1nc(Nc2ccc(C#N)cc2)nc(N)c1Br [Etravirine],1.03,1.02,1.01,1.01
CO/N=C(\C(=O)N[C@@H]1C(=O)N2C(C(=O)OC(C)OC(C)=O)=C(COC(N)=O)CS[C@H]12)c1ccco1 (stereo not given in full) [Cefuroxime axetil],,0.664,1.1,
CS(=O)(=O)c1ccc([C@@H](O)[C@@H](CF)NC(=O)C(Cl)Cl)cc1 [Florfenicol],0.0099 (active),0.00788 (active),0.00248 (active),0.00279 (active)
CC(C)COC(=O)OCN1C(=O)CN(CCN2CC(=O)N(COC(=O)OCC(C)C)C(=O)C2)CC1=O [Sobuzoxane],1.04,1.08,0.998,1
C[N+](C)(C)C[C@H](O)CC(=O)[O-] [Levocarnitine],0.998,1.04,0.998,1

Compound,growth AUC normalised to DMSO control (P. vulgatus RND KO),growth AUC normalised to DMSO control (P. vulgatus WT),growth AUC normalised to DMSO control [1],growth AUC normalised to DMSO control [2]
O=C(Cn1cnnn1)N[C@@H]1C(=O)N2C(C(=O)O)=C(CSc3nncs3)CS[C@H]12 [Ceftezole],0.00781 (active),0.00376 (active),0.0119 (active),0.00306 (active)
CC(=O)c1cc2cccc(OCC(O)CNC(C)C)c2o1 (stereo not given) [Befunolol],1.03,1.06,1,1
Cc1cccc(C)c1NC(=O)CC12CCCN1CCC2 [Pilsicainide Hydrochloride],1.05,1.09,1,1
CN(C)C(=O)COC(=O)Cc1ccc(OC(=O)c2ccc(NC(=N)N)cc2)cc1 [Camostat mesylate],1.02,1.03,0.997,1
CC1CC(OC(=O)C(O)c2ccccc2)CC(C)(C)C1 (stereo not given) [Cyclandelate],0.983,0.975,1,0.903
CC/C=C(\C(=O)N[C@@H]1C(=O)N2C(C(=O)OCOC(=O)C(C)(C)C)=C(COC(N)=O)CS[C@H]12)c1csc(N)n1 [Cefcapene pivoxil hydrochloride monohydrate],,,1.03,0.159
CCCCC1=NC2(CCCC2)C(=O)N1Cc1ccc(-c2ccccc2-c2nnn[nH]2)cc1 [Irbesartan],0.985,1,1.01,0.987
CO/N=C(\C(=O)N[C@@H]1C(=O)N2C(C(=O)OCOC(=O)C(C)(C)C)=C(/C=C\c3scnc3C)CS[C@H]12)c1csc(N)n1 [Cefditoren Pivoxil],,,0.905,0.387
O=C1[C@H](CC[C@H](O)c2ccc(F)cc2)[C@@H](c2ccc(O)cc2)N1c1ccc(F)cc1 [Ezetimibe],0.901,0.918,1,0.828
CCOC(=O)[C@H](CCc1ccccc1)N[C@@H](C)C(=O)N1C(=O)N(C)C[C@H]1C(=O)O [Imidapril hydrochloride],1.01,1,1.02,1
CC1(C)S[C@@H]2[C@H](NC(=O)[C@H](N)c3ccccc3)C(=O)N2[C@H]1C(=O)O [Ampicillin sodium salt],,,0.773,0.112
CO/N=C(\C(=O)N[C@@H]1C(=O)N2C(C(=O)[O-])=C(C[n+]3ccn4ncccc43)CS[C@H]12)c1nsc(N)n1 [Cefozopran hydrochloride],,0.128,0.0996 (active),0.1
Cn1nnnc1SCC1=C(C(=O)O)N2C(=O)[C@@H](NC(=O)[C@H](O)c3ccccc3)[C@H]2SC1 [Cefamandole sodium salt],0.204,,0.0103 (active),0.00496 (active)
CCN1/C(=C/C=C/C=C/c2sc3ccccc3[n+]2CC)Sc2ccccc21 [Dithiazanine iodide],,1.02,1,0.695
CC(C(=O)O)c1ccc2c(c1)CC(=O)c1ccccc1S2 (stereo not given) [Zaltoprofen],1.02,1.01,0.998,0.978
NC(=O)c1cc[n+](CC2=C(C(=O)O)N3C(=O)[C@@H](NC(=O)C(c4ccccc4)S(=O)(=O)[O-])[C@H]3SC2)cc1 (stereo not given in full) [Cefsulodin Sodium Salt Hydrate],,,0.995,0.986
Nc1nc(/C(=C/CC(=O)O)C(=O)N[C@@H]2C(=O)N3C(C(=O)O)=CCS[C@H]23)cs1 [Ceftibuten],,0.58,0.746,
CCOc1ccc(NC(=O)CC(C)O)cc1 (stereo not given) [Bucetin],0.981,0.981,1,0.992
CC(=O)Nc1ccc(OC(=O)c2ccccc2O)cc1 [Acetaminosalol],0.959,0.964,1,0.937
NC(=O)OCC(COC(N)=O)c1ccccc1 [Felbamate],1,1.04,0.999,1
N[C@@H]1CCCCN(c2c(F)cc3c(=O)c(C(=O)O)cn(C4CC4)c3c2Cl)C1 [Besifloxacin hydrochloride],0.0164 (active),0.0175 (active),0.00618 (active),0.00833 (active)
